The target of experiment [1] is Glutathione peroxidase 1 (Homo sapiens) (UniProt P07203). Put plainly: Primary qHTS Assay for Inhibitors of Recombinant Selenoprotein Glutathione Peroxidase 1 (GPX1) (AID 1845191). Also: nearly all actives have a fitted effect of over 65% in size. Also: potency is read from the fitted curve at half-maximal effect. A digest of the protocol:
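Recombinant GPX1 (10 nM final) was preincubated with compound for 30 min at room temperature, then reacted with 1 mM GSH, 0.5 mM CHP, 0.5 mM NADPH and 100 nM glutathione reductase; NADPH fluorescence (340/450 nm) was read at 0 and 15 min.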
(In general: Quantitative high-throughput screening tests each substance at several concentrations.)

In experiment [2] the target is Phospholipid hydroperoxide glutathione peroxidase GPX4 (Homo sapiens) (UniProt P36969). Put plainly: Primary qHTS Assay for Inhibitors of Recombinant Selenoprotein Glutathione Peroxidase 4 (GPX4) (AID 1845192). Also: nearly all actives have a fitted effect of over 65% in size. Also: potency is read from the fitted curve at half-maximal effect. A digest of the protocol:
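GR-coupled readout: 100 nM GR, 1 mM GSH, 0.5 mM NADPH; NADPH fluorescence (ex 340/em 450 nm) read at t=0 and after 15 min RT. GPX4 200 nM, preincubated 30 min with compound; substrate 0.5 mM CHP.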

The target of experiment [3] is Luciferin 4-monooxygenase (Photinus pyralis) (UniProt P08659). Put plainly: Primary firefly luciferase (FLuc) qHTS assay for identification of artifact compounds. (AID 1845220). Also: nearly all actives have a fitted effect of over 60% in size. A digest of the protocol: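 qHTS, 15 min compound preincubation with substrate (10 uM luciferin, 10 uM ATP) at RT, then 10 nM FLuc; 5 min; luminescence; % inhibition vs no-enzyme/DMSO controls, 4-parameter Hill fit.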

Experiment [4] in a line: Primary redox qHTS assay for identification of artifact compounds. (AID 1845223). A digest of the protocol:
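Amplex Red (25 uM) and HRP (250 mU/mL) in HBSS, with compounds for 15 min, then 250 uM DTT for 30 min, room temperature, dark. Fluorescence 525/598 nm read; normalized to DMSO and 10 uM DA3003; Hill fit.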

A short description of experiment [5]: Quantitative High-Throughput drug screen in 47 multiple myeloma cell lines against the NCATS MIPE library collection: FR4_PLB cell viability assay (AID 1918924; also: nearly all actives have a fitted effect of over 35% in size; also: potency is read from the fitted curve at half-maximal effect). A digest of the protocol:
(§1)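 CellTiter-Glo luminescence (ATP) after 48 h compound exposure, 37C/5% CO2; 500 cells/well; MIPE 4.0 approved/investigational drugs pinned in; DMSO = 100%, media only = 0% viability.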

Experiment [6] in a line: Quantitative High-Throughput drug screen in 47 multiple myeloma cell lines against the NCATS MIPE library collection: Delta47_JCRB cell viability assay (AID 1918925; also: nearly all actives have a fitted effect of over 45% in size; also: potency is read from the fitted curve at half-maximal effect). The method in brief: (§2)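 Myeloma cells (500 per well) were exposed to MIPE 4.0 compounds by pin transfer and incubated 48 hours at 37C, 5% CO2. Viability was read as ATP by CellTiter-Glo luminescence, normalised to DMSO (100%) and media-only (0%) wells.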

Experiment [7] can be described thus: Quantitative High-Throughput drug screen in 47 multiple myeloma cell lines against the NCATS MIPE library collection: EJM_DSMZ cell viability assay (AID 1918926; also: nearly all actives have a fitted effect of over 30% in size; also: potency is read from the fitted curve at half-maximal effect). The method in brief: as §2
The nature of experiment [8]: Quantitative High-Throughput drug screen in 47 multiple myeloma cell lines against the NCATS MIPE library collection: AMO1_DSMZ cell viability assay (AID 1918927; also: nearly all actives have a fitted effect of over 30% in size; also: potency is read from the fitted curve at half-maximal effect). A digest of the protocol:
as §2

The nature of experiment [9]: Quantitative High-Throughput drug screen in 47 multiple myeloma cell lines against the NCATS MIPE library collection: ARP1_JJKsccF8 cell viability assay (AID 1918928; also: nearly all actives have a fitted effect of over 40% in size; also: potency is read from the fitted curve at half-maximal effect). A digest of the protocol:
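Myeloma cells at 500 per well in 1536-well format treated with MIPE 4.0 library by pin transfer for 48 h at 37C, 5% CO2. Viability from ATP luminescence (CellTiter-Glo), normalized to DMSO (100%) and media-only (0%) wells.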

A short description of experiment [10]: Quantitative High-Throughput drug screen in 47 multiple myeloma cell lines against the NCATS MIPE library collection: ARD_JJKsccE7 cell viability assay (AID 1918929; also: potency is read from the fitted curve at half-maximal effect). The method in brief: as §2
Experiment [11] in a line: Quantitative High-Throughput drug screen in 47 multiple myeloma cell lines against the NCATS MIPE library collection: Karpas620_DSMZ cell viability assay (AID 1918959). Also: nearly all actives have a fitted effect of over 30% in size. Also: potency is read from the fitted curve at half-maximal effect. The method in brief:
as §1

The nature of experiment [12]: Primary fluorescence-based thiol-reactive (MSTI) qHTS assay for identification of artifact compounds. (AID 1845221).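 Also: series mostly up to about 54 µM; thiol-reactive compounds lower the probe fluorescence signal; nearly all actives have a fitted effect of over 65% in size.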 A digest of the protocol: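 First, 4 uM MSTI in 2% DMSO/PBS pH 7.4 was dispensed; next, compounds were added; then plates sat 1 h at room temperature without light. Finally, emission at 598 nm was recorded.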
In experiment [13] the test system is Nanoluciferase (engineered Oplophorus gracilirostris luciferase). Briefly: Primary Nanoluciferase (NLuc) qHTS assay for identification of artifact compounds. (AID 1845222). Also: series mostly up to about 54 µM. The method in brief:
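Luminescence read-out of secreted NLuc in S16 cell conditioned medium (1:55); compounds tested with 15 min RT preincubation, then Nano-Glo substrate 1:100, 5 min. % inhibition vs no-enzyme and DMSO controls, 4-parameter Hill fit.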

Results filed as inconclusive are left out. Active and inactive are the calls of the source. Calls follow the shape of the dose curve; as a rule, active = well fitted curve in the direction sought with a large enough effect; inconclusive = small, poorly fitted or top-dose-only effect, or another doubt; inactive = no such curve, though single readings can be large; an effect the other way counts as inactive or inconclusive.

Chain of Glutathione peroxidase 1 (Homo sapiens) (P07203 whole entry, looked up): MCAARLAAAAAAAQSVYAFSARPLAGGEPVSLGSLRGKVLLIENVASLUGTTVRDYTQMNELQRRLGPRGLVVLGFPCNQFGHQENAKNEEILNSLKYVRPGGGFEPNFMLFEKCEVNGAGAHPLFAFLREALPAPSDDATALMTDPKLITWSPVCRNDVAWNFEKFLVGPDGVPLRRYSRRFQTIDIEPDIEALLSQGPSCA
Chain of Phospholipid hydroperoxide glutathione peroxidase GPX4 (Homo sapiens) (P36969 whole entry, looked up): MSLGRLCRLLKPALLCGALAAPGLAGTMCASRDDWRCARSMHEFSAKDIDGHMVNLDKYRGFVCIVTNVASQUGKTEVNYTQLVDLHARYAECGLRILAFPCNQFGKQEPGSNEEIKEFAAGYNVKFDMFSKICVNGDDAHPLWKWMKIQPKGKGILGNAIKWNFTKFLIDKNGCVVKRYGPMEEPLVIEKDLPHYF

In the case of `CC[C@@]1(O)C(=O)OCc2c1cc1n(c2=O)Cc2cc3cc(O)ccc3nc2-1`, the Potency entry in experiment [1], in experiment [2], in experiment [3] and in experiment [4] was “inactive” each time. Moreover, the Potency in experiment [5] is 1.18 µM (active); in [6], 0.187 µM (active); in experiment [7] it was 0.372 µM (active); in [8], 0.0743 µM (active); in experiment [9], 0.418 µM (active); in experiment [10], 2.35 µM (active).
With `CCc1c2c(nc3ccc(O)cc13)-c1cc3c(c(=O)n1C2)COC(=O)[C@]3(O)CC`, the Potency result in [1], in experiment [2], in [3] and in [4] was “inactive” in each case. Further, the Potency in experiment [5] was 0.59 µM (active); in [6], 0.0372 µM (active); in [7] it was 0.187 µM (active); in experiment [8], 0.0118 µM (active); in experiment [9], 0.187 µM (active); in [10] it was 1.66 µM (active).
As to `Cc1nc2cnc3ccc(C#Cc4cccnc4)cc3c2n1-c1ccc(C(C)(C)C#N)cc1`, the Potency entry in experiment [1] and in [2] was “inactive” each time. The Potency in experiment [5] is 0.118 µM (active); in experiment [6], 0.0166 µM (active); in [7], 1.66 µM (active).
In the case of `C=CC(=O)Nc1cc2c(Nc3ccc(F)c(Cl)c3)ncnc2cc1C#CC(C)(C)N1CCN(C)CC1`, the Potency entry in [1] and in experiment [2] was “inactive” in each case. In addition, the Potency is 3.72 µM (active) in [5]; 0.469 µM (active) in experiment [6]; 2.09 µM (active) in [7]; 0.662 µM (active) in [8]; 5.9 µM (active) in [9]; 1.05 µM (active) in experiment [10].
With `C=C1C(=CC=C2CCC[C@]3(C)[C@@H]([C@H](C)C=C[C@H](C)C(C)C)CC[C@@H]23)C[C@@H](O)C[C@@H]1O`, the Potency entry in experiment [1] and in experiment [2] was “inactive” each time. For the same molecule, the Potency in experiment [5] was 5.9 µM (active); in experiment [6], 8.33 µM (active); in experiment [8], 0.235 µM (active); in [9], 1.66 µM (active); in experiment [10], 0.332 µM (active); in experiment [11], 1.48 µM (active).
As to `O=C(O)[C@H](Cc1c[nH]c2ccccc12)N1C(=O)c2ccccc2C1=O`, the Potency result in experiment [1], in experiment [2], in [5], in [7], in experiment [8] and in experiment [9] was “inactive” throughout. For the same molecule, the Potency result in experiment [11] was “inactive”.
As for `CN1c2cc(O)c(N=NC(N)=O)cc2CC1S(=O)(=O)O` (stereo not drawn), the Potency result in [1], in experiment [2], in [7] and in experiment [9] was “inactive” throughout. Further, the Potency in [10] was 0.0012 µM (active).
In the case of `COc1cc(OC2CCN(C)CC2)ccc1Nc1ncc2c(n1)n(C1CCCC1)c(=O)n2C`, the Potency entry in experiment [1] and in [2] was “inactive” in each case. Further, the Potency in experiment [6] is 5.9 µM (active); in [8] it was 11.8 µM (active); in [9], 16.6 µM (active); in experiment [10], 9.35 µM (active); in [11], 23.5 µM (active).
For `O=C(NCCCNc1nc(Nc2cccc(NC(=O)N3CCCC3)c2)ncc1I)c1cccs1`, the Potency result in experiment [1], in experiment [2] and in experiment [11] was “inactive” in each case. Besides, the Potency in [6] is 4.69 µM (active); in experiment [9], 16.6 µM (active).
Turning to `CN(C)CCCN=c1c2ccccc2n(C)c2[nH]c(=O)n(C)c(=O)c12`, the Potency entry in experiment [1] and in experiment [2] was “inactive” in each case. The Potency in experiment [6] was 16.6 µM (active); in experiment [7], 20.9 µM (active); in [8] it was 2.96 µM (active); in experiment [9], 18.7 µM (active); in [10] it was 5.26 µM (active).
In the case of `CCN1CCN(Cc2ccc(-c3cc4c(N[C@H](C)c5ccccc5)ncnc4[nH]3)cc2)CC1`, the Potency result in experiment [1] was “inactive”. Further, the Potency in experiment [2] is 22.7 µM (active); in [10], 0.0469 µM (active); in [11], 0.0332 µM (active).
With `COc1cc(C(C)C)c2c(c1)S(=O)(=O)N(COc1cc(=O)n3cccc(OCCN4CCCCC4)c3n1)C2=O`, the Potency result in experiment [1] and in [2] was “inactive” throughout. Besides, the Potency in experiment [6] was 16.6 µM (active); in experiment [7], 18.7 µM (active); in experiment [8], 13.2 µM (active); in experiment [11], 20.9 µM (active).
Regarding `CC(O)C1C(=O)N2C(C(=O)O)=C(SC3CNC(C(=O)N(C)C)C3)C(C)C12` (stereo not drawn), the Potency result in experiment [2], in [3], in [12], in experiment [13], in experiment [5] and in experiment [6] was “inactive” in each case. Further, the Potency entry in experiment [7], in experiment [10] and in [11] was “inactive” each time.
On to `CN1CCN(c2ccc3nc(-c4c(N)c5c(F)cccc5[nH]c4=O)[nH]c3c2)CC1`, for which the Potency result in experiment [1] and in experiment [2] was “inactive” in each case. For the same molecule, the Potency is 2.35 µM (active) in experiment [6]; 18.7 µM (active) in experiment [7]; 11.8 µM (active) in [8]; 20.9 µM (active) in experiment [9]; 14.8 µM (active) in [10].
As for `CC(=O)Nc1sc2c(c1-c1nc3ccccc3s1)CNC2`, the Potency in experiment [1] was 3.6 µM (active); in experiment [5], 20.9 µM (active); in experiment [6], 16.6 µM (active); in [7], 23.5 µM (active); in [9] it was 11.8 µM (active). Also, the Potency entry in experiment [3], in experiment [12], in experiment [13], in [4] and in [11] was “inactive” throughout.
Consider `COC(=O)Nc1ccc(-c2nc(N3CCOCC3)c3cnn(C4CCN(Cc5cccnc5)CC4)c3n2)cc1`, for which the Potency result in experiment [1], in experiment [3], in experiment [12], in [4] and in [8] was “inactive” each time. Also, the Potency in [5] was 0.0469 µM (active); in [6], 0.0935 µM (active); in experiment [7], 1.48 µM (active); in experiment [9] it was 0.0743 µM (active).
Turning to `Clc1ccc2ncc(-c3cccc(NC4CNC4)n3)n2c1`, the Potency entry in experiment [1], in [3], in experiment [12], in experiment [13], in [4] and in experiment [11] was “inactive” each time. Also, the Potency was 4.69 µM (active) in experiment [8] and 23.5 µM (active) in experiment [9].
In the case of `Nc1nc(-c2nn(Cc3ccccc3F)c3ncccc23)nc(N)c1N1CCOCC1`, the Potency result in [1], in experiment [2], in [5] and in experiment [9] was “inactive” in each case. Besides, in experiment [8], the Potency is 20.9 µM (active).
In the case of `Cc1cc(Nc2cc(NC(=O)c3c(Cl)cccc3Cl)ccn2)nc(N)n1`, the Potency result in experiment [1] and in experiment [2] was “inactive” each time. In addition, the Potency was 18.7 µM (active) in experiment [6]; 16.6 µM (active) in experiment [7]; 0.187 µM (active) in experiment [8]; 0.296 µM (active) in [9]; 0.209 µM (active) in experiment [10].
Turning to `CC(C)(C)c1cnc(CSc2cnc(NC(=O)C3CCNCC3)s2)o1`, the Potency result in experiment [2] is “inactive”. The Potency in experiment [5] is 0.0935 µM (active); in [6], 0.264 µM (active); in experiment [7], 0.105 µM (active); in experiment [8], 1.48 µM (active); in experiment [9], 0.209 µM (active); in [10] it was 0.235 µM (active). In addition, in [11], the Potency is 0.372 µM (active).
`O=c1[nH]nc(Sc2ncc([N+](=O)[O-])s2)n1-c1ccc2c(c1)OCCO2`: the Potency entry in experiment [2] is “inactive”. Also, the Potency is 7.43 µM (active) in [5]; 2.35 µM (active) in [6]; 2.96 µM (active) in experiment [7]; 6.62 µM (active) in [8]; 2.96 µM (active) in experiment [9]; 7.43 µM (active) in experiment [10]. For the same molecule, in experiment [11], the Potency is 2.64 µM (active).

(Values after PubChem BioAssay (NCATS).)
